Screening data: PubChem BioAssay, National Center for Advancing Translational Sciences (NCATS)
L3MBTL1 inh: blocks human L3MBTL1; 0.66% of 230,000 active; AlphaScreen L3MBTL1–H3K9me1 peptide binding; Potency, µM (top dose mostly 57.1 µM), actives largely listed as inhibitors; AID 485360; Q9Y468; note: nearly all actives have a fitted effect of over 60% in size
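Read-out is AlphaScreen signal from streptavidin donor and nickel chelate acceptor beads (10 ug/mL final each) bridging L3MBTL1 (50 nM) and biotinylated K9-monomethylated H3(1-15) peptide (75 nM), after 30 min compound exposure at room temperature.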
Pol eta inh-1: inhibitors of human DNA polymerase eta; Q9Y253; recombinant Pol eta, fluorescent DNA replication assay; Potency, µM (highest dose often 114 µM), most hits filed as inhibitors; 1.2% of 390,000 active; AID 588591
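Fluorescent replication assay: 50 nM final substrate added after a 15 min room-temperature compound preincubation with 10 nM enzyme. Signal taken at 0 min and again at 10 min.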
Pol iota inh: DNA polymerase iota (human) inhibition; Potency, µM (top dose mostly 115 µM), actives largely listed as inhibitors; Pol iota fluorescent replication assay, 10 min; 1% of 390,000 active
Target sequence (Q9UNA4 whole entry, looked up): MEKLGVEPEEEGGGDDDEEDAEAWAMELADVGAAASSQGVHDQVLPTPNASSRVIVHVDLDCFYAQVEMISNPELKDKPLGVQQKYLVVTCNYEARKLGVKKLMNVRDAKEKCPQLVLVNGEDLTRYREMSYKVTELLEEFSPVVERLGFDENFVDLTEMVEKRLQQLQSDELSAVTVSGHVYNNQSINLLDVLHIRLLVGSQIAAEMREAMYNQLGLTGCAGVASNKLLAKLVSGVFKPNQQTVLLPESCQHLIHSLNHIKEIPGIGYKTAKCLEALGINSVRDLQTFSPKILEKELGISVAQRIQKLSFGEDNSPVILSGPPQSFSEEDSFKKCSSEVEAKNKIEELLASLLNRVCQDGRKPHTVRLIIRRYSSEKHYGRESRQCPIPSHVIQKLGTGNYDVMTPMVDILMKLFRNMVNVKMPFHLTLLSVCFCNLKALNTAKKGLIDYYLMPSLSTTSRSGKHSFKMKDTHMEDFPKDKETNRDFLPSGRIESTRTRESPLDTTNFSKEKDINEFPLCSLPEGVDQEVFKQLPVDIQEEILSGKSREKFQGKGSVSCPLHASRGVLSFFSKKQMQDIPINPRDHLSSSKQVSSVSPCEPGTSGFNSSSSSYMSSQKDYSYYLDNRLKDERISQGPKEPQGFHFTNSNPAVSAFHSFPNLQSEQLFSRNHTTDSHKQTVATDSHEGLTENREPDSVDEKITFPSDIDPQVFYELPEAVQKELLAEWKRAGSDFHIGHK
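Fluorescent replication assay read twice, at 0 min and 10 min after adding 50 nM (final) substrate. Enzyme (10 nM) and compounds were first incubated 15 min at room temperature; enzyme-free buffer wells were negative controls.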
Pol beta inh: blocks human DNA polymerase beta activity. P06746. Pol beta primer extension/strand displacement, fluorescence kinetic. Potency, µM (titrated, usually from 114 µM), most hits filed as inhibitors. 1.3% of 340,000 active
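Reaction started by 50 nM substrate onto compound-treated Pol beta (10 nM, 15 min preincubation, room temperature); plates read at 0 min and 10 min. Normalized concentration-effect data fitted by four-parameter Hill equation.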
Pol kappa inh-1: inhibitors of human DNA polymerase kappa; Potency, µM (doses to about 107 µM), actives largely listed as inhibitors; purified Pol kappa, fluorescent DNA synthesis assay, 10 min; Q9UBT6; 0.53% of 400,000 active
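Pol kappa 10 nM + cpd, 15 min RT; start w/ substrate 50 nM final; fluorescence kinetic read, 0 and 10 min. Neg ctrl: buffer, no enzyme.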
PGK validate: TbPGK inhibition, hit validation | shares compounds with Pol kappa inh-1 | TbPGK coupled GAPDH assay, Kinase-Glo luminescence | Potency, µM (titrated, usually from 57.5 µM), usual class: inhibitors | 79% of 500 active | AID 686980; note: nearly all actives have a fitted effect of over 65% in size
Pol iota confirm: Inhibitors of human DNA polymerase iota, confirmation; shares compounds with Pol kappa inh-1; Potency, µM, usual class: inhibitors; 77% of 1,500 active; Pol iota primer extension, TAMRA/BHQ fluorescence; AID 720496
GALK inh confirm: confirmation of human galactokinase (GALK) inhibitors; Potency, µM (top dose mostly 115 µM), usual class: inhibitors; 70% of 150 active; shares compounds with Pol eta inh-1; purified GALK, Kinase-Glo ATP depletion luminescence
Redox cycling: redox cycling activity in phenol red-HRP assay; shares compounds with Pol eta inh-1; Phenol red-HRP H2O2 redox cycling, absorbance 600 nm; Potency, µM (titrated, usually from 115 µM), actives largely listed as inhibitors; 40% of 150 active; AID 2035
HEK293 viability: HEK-293 cytotoxicity, GALK inhibitor secondary. shares compounds with Pol eta inh-1. Potency, µM (highest dose often 46.1 µM), hits mostly inhibitors. 10% of 170 active. HEK-293 viability, ATP luminescence (CellTiter-Glo), 24/48 h
Pol kappa inh-2: confirmation of human DNA polymerase kappa inhibitors. shares compounds with Pol eta inh-1. purified Pol-kappa, fluorescent strand-displacement substrate. Potency, µM, usual class: inhibitors. 76% of 920 active. AID 720501
Pol eta inh-2: Pol eta (human) inhibition, cherry-pick confirmation. shares compounds with Pol eta inh-1. Pol eta primer extension, TAMRA/BHQ fluorescence, 10 min. 64% of 2,600 active. AID 720502. Potency, µM, actives largely listed as inhibitors
Numbers stand for hits; . = inactive; ? = inconclusive; / = not tested or not shown; ! = not active in a repeat. Only some compounds are listed: those with a hit (about 2.4% of all), similar ones and a draw of the others. Calls come from the whole dose curve; as a rule, active = well fitted curve in the direction sought with a large enough effect; inconclusive = small, poorly fitted or top-dose-only effect, or another doubt; inactive = no such curve, though single readings can be large; an effect the other way counts as inactive or inconclusive.

SMILES	L3MBTL1 inh	Pol eta inh-1	Pol iota inh	Pol beta inh	Pol kappa inh-1	Pol iota confirm	Pol eta inh-2	others
CC(NC(=O)Cn1c(=O)oc2cc(S(=O)(=O)N3CCCCCC3)ccc21)c1ccccc1 (configuration not stated)	/	/	.	.	.	/	/
NS(=O)(=O)c1ccc(CCNC(=O)C2Cc3ccccc3CN2C(=O)c2ccco2)cc1 (configuration not stated)	/	?	?	.	?	/	/
O=[N+]([O-])c1cc(/C=N/n2c(-c3ccncc3)n[nH]c2=S)ccc1Cl	.	50µM	13µM	2.5µM	?	17	43
NS(=O)(=O)c1cc(C(=O)NC2CCSc3ccccc32)ccc1Cl (configuration not stated)	/	.	1.3µM	0.32µM	0.79µM	0.6	0.6	PGK validate=0.15µM;Pol kappa inh-2=0.27
COc1ccc(OC)c(/C=N/c2oc(-c3ccco3)c(-c3ccco3)c2C#N)c1	25µM	79µM	?	45µM	79µM	38	48
Nc1ccn([C@@H]2O[C@H](CNCc3ccc(C#CCCO)cc3)[C@@H](O)[C@H]2O)c(=O)n1	/	.	/	/	/	/	/
Cc1ccc(S(=O)(=O)N(Cc2ccccc2)Cc2ccco2)cc1	.	.	.	.	.	/	/
Cn1nc(-c2ccc(Cl)cc2)nc2c(=O)n(C)c(=O)nc1-2	?	/	.	?	.	1.19	1.07	GALK inh confirm=1.19µM;Redox cycling=1.06µM;HEK293 viability=14.1µM
CCCCCCCCCC[n+]1ccc(/C=C/c2c[nH]c3ccccc23)cc1	/	/	.	/	.	/	/
COc1ccccc1Nc1nnc(C)c(=O)[nH]1	/	.	.	.	.	/	/
N#Cc1ccccc1S(=O)(=O)N1CCN(C(=O)c2cc3c(s2)CCC3)CC1	?	20µM	?	/	?	?	?	Pol kappa inh-2=?
O=C1NC(=Nc2ccc3ccccc3c2)S/C1=C/c1ccco1	28µM	35µM	?	8.9µM	?	38	?	Pol kappa inh-2=27
N=C1/C(=C/c2ccco2)C(=O)N=C2SC(CC(=O)N3CCCC3)=NN12	/	14.1µM	15.8µM	?	?	37.7	23.9
COC1=C(N)C(=O)c2nc(-c3nc(C(=O)O)c(C)c(-c4ccc(OC)c(OC)c4O)c3N)ccc2C1=O	20µM	3.5µM	0.89µM	10µM	50µM	/	/	GALK inh confirm=?;Redox cycling=0.94µM;HEK293 viability=0.013µM
CCn1nc(-c2ccccc2C)nc2c(=O)n(C)c(=O)nc1-2	/	/	.	/	.	1.19	3.79
O=c1cc(-c2ccc(O)cc2)oc2ccc(O)cc12	.	.	.	.	.	/	/
O=C(N/N=C/c1ccc(O)cc1O)C(=O)N/N=C/c1ccc(O)cc1O	0.71µM	.	?	?	.	9.5	17
CN1CCN(c2ncc3nc(-c4cccc(C#N)c4)c(=O)n(C[C@H]4CCCO4)c3n2)CC1	/	/	/	/	.	/	/
CCOc1ccc(NC(=O)CCS(=O)(=O)c2ccc(Br)cc2)cc1	/	18µM	.	28µM	.	/	76	PGK validate=?
COc1cc(-c2ccc(Nc3ccccc3C(=O)O)c(OC)c2)ccc1Nc1ccccc1C(=O)O	/	10µM	7.94µM	?	31.6µM	67	30.1	Pol kappa inh-2=18.9
O=C(COC(=O)c1ccc([N+](=O)[O-])s1)NNC(=O)c1ccccc1	.	?	?	/	.	/	/
O=C1CSC(=S)N1Cc1cccnc1	/	?	?	.	.	/	?
CC(CS(=O)(=O)c1ccc2c(c1)NC(=O)CS2)C(=O)NCc1ccccc1Cl (configuration not stated)	/	18µM	45µM	100µM	?	?	34	PGK validate=1.8µM
Cn1c(=O)n(C)c2cc(N3CCOCC3)c(NC(=O)c3ccc(Cl)cc3)cc21	/	.	.	.	.	/	/
Cc1c(C(=O)O)cccc1-n1c(C)cc(C=O)c1C	?	6.31µM	25.1µM	15.8µM	?	29.9	19
SMILES	L3MBTL1 inh	Pol eta inh-1	Pol iota inh	Pol beta inh	Pol kappa inh-1	Pol iota confirm	Pol eta inh-2	others
O=C(NCc1ccccc1)c1ccc(Cn2cc(C(F)(F)F)ccc2=O)cc1	.	.	.	.	.	/	/
COc1ccc(S(=O)(=O)N2CCC(n3c(C)nc4cccnc43)CC2)cc1Cl	/	.	.	.	.	/	/
CCc1ccccc1Nc1nn2c(=O)c3ccc(C(=O)NCc4cccs4)cc3nc2s1	.	?	79µM	8.9µM	.	?	/	Pol kappa inh-2=?
CCOCCCNC(=O)c1cnc2sc(N3CCCCCC3)nn2c1=O	/	.	.	.	.	/	/
CC(=C/C(=O)O)/C=C/c1ccc(Cl)o1	10µM	1.1µM	7.9µM	13µM	25µM	21	8.5	PGK validate=15µM
Oc1ccc(NCc2ccc(OCc3ccccc3)cc2)cc1	/	79µM!	10µM	.	?	/	?
COc1cccc(C2C(C(=O)/C=C/c3ccco3)=C(O)C(=O)N2CCN2CCOCC2)c1 (configuration not stated)	/	.	?	.	.	/	/
COc1cc(Cl)c(C)cc1NCC(=O)Nc1cccc(S(=O)(=O)N2CCCC2)c1	.	.	.	/	.	/	/
COc1ccc(CCNC(=O)C(C)n2nc(C)c3sc4ccccc4c3c2=O)cc1OC (configuration not stated)	/	.	.	.	.	/	/
O=C(Nc1ccc(S(=O)(=O)Nc2ncccn2)cc1)c1ccc(N2CCCC2=O)cc1	/	45µM	?	?	.	?	?
O=S(=O)(O)c1cc(O)c2cc(Nc3ccccc3)ccc2c1	/	2.8µM	3.2µM	/	32µM	30	17	PGK validate=9.2µM;Pol kappa inh-2=3.4
O=C1C=C(N2CCCCC2)c2ccccc2C1=O	/	20µM	8.9µM	/	.	34	24
Cc1ccc(C)n1/N=C1/NC(=O)CS1	.	2.24µM	2.51µM	17.8µM	10µM	42.3	30.1	PGK validate=?
